Measured values from the supplement of paper PMC3342239.

Test system: Saccharomyces cerevisiae
Experiment: fraction of cells in G1 phase (DNA content, flow cytometry); higher = more cells with unreplicated DNA (G1 delay)
Conditions: temperature: 30 C; YPD; JTY2953 pdr5 snq2 (sensitized); drug added to: cultures diluted from stationary phase; 6-7 h
Method in brief: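 Library drugs were added to S. cerevisiae in YPD at 30°C, with fixation after 6–7 h for sensitized JTY2953 diluted 1∶200 from overnight and given a final 20 µg/ml, 6 h for dividing JTY2953, and 4.33 h for BY4741. Ethanol-fixed cells stained with SYTOX Green were read by flow cytometry, 10,000 events each. The G1 fraction is the ratio of the Dean-Jett-Fox G1 peak area to the G1 plus G2/M areas.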

## Nc1ccc(C(=O)O)c(O)c1 [4-aminosalicylic acid] (130.601 µM)
  fraction of cells in G1 phase: 0.481

## COc1cc(C)c(/C=C/C(C)=C/C=C/C(C)=C/C(=O)O)c(C)c1C [Acitretin] (61.2745 µM)
  fraction of cells in G1 phase: 0.563

## COc1ccc2c(c1)c(CC(=O)OCC(=O)O)c(C)n2C(=O)c1ccc(Cl)cc1 [Acemetacin] (48.0961 µM)
  fraction of cells in G1 phase: 0.489

## CC[C@H]1OC(=O)[C@H](C)[C@@H](O[C@H]2C[C@@](C)(OC)[C@@H](O)[C@H](C)O2)[C@H](C)[C@@H](O[C@@H]2O[C@H](C)C[C@H](N(C)C)[C@H]2O)[C@](C)(O)C[C@@H](C)/C(=N\OCOCCOC)[C@H](C)[C@@H](O)[C@]1(C)O [Roxithromycin] (23.8929 µM)
  fraction of cells in G1 phase: 0.472

## CC1Cc2ccccc2N1NC(=O)c1ccc(Cl)c(S(N)(=O)=O)c1 (stereo not given) [Indapamide] (54.6685 µM)
  fraction of cells in G1 phase: 0.511

## CC1=C(C)C(=O)C(CCCCC#CCCCC#CCO)=C(C)C1=O [Docebenone] (61.2671 µM)
  fraction of cells in G1 phase: 0.552

## CN1CCN(c2c(F)cc3c(=O)c(C(=O)O)cn(CCF)c3c2F)CC1 [Fleroxacin] (54.1497 µM)
  fraction of cells in G1 phase: 0.479

## CC=CC(=O)N(CC)c1ccccc1C [Crotamiton] (98.3833 µM)
  fraction of cells in G1 phase: 0.503

## CN1CCCCC1CCN1c2ccccc2Sc2ccc([S+](C)[O-])cc21 (stereo not given) [Mesoridazine besylate] (51.7354 µM)
  fraction of cells in G1 phase: 0.476

## O=C(C1CCCCC1)N1CC(=O)N2CCc3ccccc3C2C1 (stereo not given) [Praziquantel] (64.0173 µM)
  fraction of cells in G1 phase: 0.441
